From PubChem
Rows were chosen to be rich in hits. Some 19% of all compounds tested hit in one or more screens of this group.
HT1080-NT tox: kills 2HG-producing HT-1080-NT fibrosarcoma cells; HT-1080-NT fibrosarcoma viability, CellTiter-Glo ATP luminescence, 48 h; Potency, µM (series often up to 46.1 µM), most hits filed as cytotoxic; 360,000 compounds, 1.6% hits; AID 686970;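 note: NT is the 2HG producing partner of a matched IDH1 knockdown line; nearly all actives have a fitted effect of over 55% in size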
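750 cells/well, RPMI + 5% FBS; 2 h settle, compound pin-transfer, 48 h at 37 degrees C. CellTiter-Glo 10 min RT, luminescence. Normalized to DMSO and media-only wells.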
DT40 TDP1 CPT: growth inhibition of DT40 Tdp1-/-;hTDP1 cells with camptothecin (screen for TDP1 inhibitors). chicken DT40 Tdp1-/-;hTDP1 cells + 20 nM CPT, ATP luminescence, 48 h. Potency, µM (top dose mostly 46.2 µM), most hits filed as inhibitors. 420,000 compounds, 12% hits; note: nearly all actives have a fitted effect of over 55% in size
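Chicken DT40 Tdp1-/- cells stably complemented with human TDP1 were seeded at 400 cells/well in medium containing 20 nM camptothecin, exposed to pin-transferred compounds, and grown at 37 °C for at least 48 hr. Viability was read as ATP luminescence.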
KB-V1 cytotox: KB-V1 MDR subline cytotoxicity; KB-V1 MDR cells viability, CellTiter-Glo, 72 h; Potency, µM (top dose mostly 46.1 µM), hits mostly cytotoxic; 400,000 compounds, 3.4% hits; AID 1347076; note: nearly all actives have a fitted effect of over 60% in size
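Readout: CellTiter-Glo luminescence, 10 min after addition. Cells: KB-V1 MDR subline, 72 h at 37 degrees C with compound. Analysis: corrected, normalized data fitted to concentration-effect curves.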
HT1080 IDH1KD tx: HT-1080 IDH1 knockdown cell toxicity (counter line); HT-1080 IDH1 knockdown viability, ATP luminescence, 48 h; Potency, µM (titrated, usually from 46.1 µM), most hits filed as cytotoxic; 360,000 compounds, 2% hits
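Cytotoxicity counter-line: IDH1KD HT-1080, 48 h, CellTiter-Glo. Curves classed by r2, magnitude and activity.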
TDP1 cell noCPT: qHTS for Inhibitors of human tyrosyl-DNA phosphodiesterase 1 (TDP1): qHTS in cells in absence of CPT | DT40 Tdp1-/- hTDP1 cells, no CPT, ATP luminescence, 48 h | Potency, µM (series often up to 46.2 µM), usual class: inhibitors | 420,000 compounds, 15% hits | AID 686978, 2013; note: nearly all actives have a fitted effect of over 55% in size
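Stably hTDP1-transfected Tdp1-null chicken DT40 cells were treated with library compounds minus camptothecin and grown for at least 48 hr at 37 °C, after which cellular ATP was quantified by luminescence.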
KB-3-1 tox: KB-3-1 parental cell cytotoxicity; KB-3-1 viability, CellTiter-Glo ATP luminescence, 72 h; Potency, µM (highest dose often 46.1 µM), hits mostly cytotoxic; 400,000 compounds, 1.4% hits; AID 1347075; note: nearly all actives have a fitted effect of over 60% in size
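Cytotoxicity measured as CellTiter-Glo luminescence after 72 h at 37 C. Compound titrations were pinned onto drug-naive KB-3-1 parental adenocarcinoma cells grown in DMEM with 10% FBS, and normalized data fitted to concentration-response curves.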
Hits are given with their value; . = inactive; ? = inconclusive; / = not tested or not shown; [ ] = another dose, or the depositor's remark. Calls come from the whole dose curve; as a rule, active = well fitted curve in the direction sought with a large enough effect; inconclusive = small, poorly fitted or top-dose-only effect, or another doubt; inactive = no such curve, though single readings can be large; an effect the other way counts as inactive or inconclusive.

SMILES	HT1080-NT tox	DT40 TDP1 CPT	KB-V1 cytotox	HT1080 IDH1KD tx	TDP1 cell noCPT	KB-3-1 tox
Cc1ccc(NC(=O)CN2C(=O)CSc3ccc(S(=O)(=O)N(C)C)cc32)cc1C	/	16.4µM	.	/	?	.
CCC(C)c1ccccc1N1CC(C(=O)Nc2ccc(S(=O)(=O)N3CCOCC3)cc2)CC1=O (stereo unspecified)	.	23.1µM	.	.	23.1µM	.
CC(C)C(=O)Nc1ccc(-c2nc3ncccc3o2)cc1	.	.	.	.	?	.
CCOc1cccc2c1OC(c1cc(OC)c(OC)c(OC)c1)N1N=C(c3ccc(C)o3)CC21 (stereo unspecified)	.	?	.	?	25.9µM	.
CN1C[C@@H]2[C@@H]3C(=O)N(Cc4ccccc4)C(=O)[C@@H]3[C@](Cc3ccccc3)(C1=O)N2C(=O)c1ccccc1	.	?	.	.	?	.
COc1cc(C(=O)NC(C)c2ccc3ccccc3c2)cc(Cl)c1O (stereo unspecified)	.	.	.	.	.	.
CCc1ccc(S(=O)(=O)c2c(C(=O)c3ccccc3)cnc3ccc(CC)cc23)cc1	/	15µM	.	/	15µM	.
COc1ccc(C(=O)C[C@@H]2OC3CCCCC3N2S(=O)(=O)c2ccc(C)cc2)cc1OC (stereo partly specified)	.	16.4µM	?	.	16.4µM	.
NC(=O)C1(N2CCCCC2)CCN(S(=O)(=O)c2cc(Cl)sc2Cl)CC1	?	.	.	.	.	.
Cc1ccc(CNC(=O)c2cnn(-c3ccc(F)cc3F)c2C2CCN(C(=O)OC(C)(C)C)CC2)cc1	/	?	.	/	?	.
Cc1ccc(-n2nc3c(N4CCC(C(=O)N(C)Cc5ccccc5)CC4)nnc(C)c3c2C)cc1	/	.	.	/	.	.
O=C(CCSc1nc(-c2ccco2)cc(C(F)(F)F)n1)N1CCN(c2ccccc2)CC1	.	?	?	.	20.6µM	.
COc1ccc(N=c2scc(-c3ccc(OC)cc3)n2CCO)cc1	.	20.6µM	?	.	9.2µM	?
CC(=O)c1cc(-c2ccccc2)n(CCC(=O)NCc2ccc(C)cc2)c1C	/	?	.	/	?	.
COC(=O)c1ccc(NC(=O)CCc2c(C)nc3c(c2C)c(=O)n(C)c(=O)n3C)cc1	/	.	.	/	.	.
Cc1cc(O)cc2c1O[C@](C)(CCC(=O)O)CC2	.	.	/	.	.	/
COc1ccc(C)cc1NC(=O)CSc1nc2ccccc2nc1N1CCCC1	.	?	.	.	21µM	?
CN(C)c1cccc(N2CCN(c3nn4c(=O)c5ccccc5nc4s3)CC2)c1	/	/	.	/	/	.
CCOC(=O)c1cc(S(=O)(=O)Nc2cc(F)ccc2C)[nH]n1	/	.	.	/	.	.
Cc1cc(C)cc(NS(=O)(=O)c2ccc(-c3cnc(C4CC4)o3)cc2)c1	1.3µM	0.82µM	4.1µM	0.65µM	0.82µM	1.2µM
O=C(c1cc2cc(Cl)ccc2oc1=O)N1CCCCCCC1	.	.	.	.	.	.
CNC(=S)N1N=C(c2ccc(Br)cc2)CC1c1ccc(N(C)C)cc1 (stereo unspecified)	.	?	.	.	?	.
COc1ccc(-c2c3c(=O)n(C)c(=O)n(C)c3c3c(-c4cccc(C)c4)nc4ccccc4n23)cc1	/	?	.	/	20.6µM	.
Cc1ccc(C(=O)CCS(=O)(=O)c2ccc(Cl)cc2)cc1	.	2.91µM	.	.	2.91µM	.
Cc1ccc2sc(N(CCCN(C)C)C(=O)c3ccc(S(=O)(=O)N(C)Cc4ccccc4)cc3)nc2c1C	.	?	?	?	?	?
SMILES	HT1080-NT tox	DT40 TDP1 CPT	KB-V1 cytotox	HT1080 IDH1KD tx	TDP1 cell noCPT	KB-3-1 tox
COc1ccc(Cn2c(=O)[nH]c3cc(C(=O)NC4CCN(Cc5ccccc5)CC4)ccc32)cc1	.	?	.	.	?	.
Fc1cccc(Nc2ncnc3c2cnn3-c2ccccc2)c1	.	?	?	.	16.4µM	.
Cc1ccc(CNC(=O)C(C)n2c(=O)cc(C(F)(F)F)c3c(C)nn(C)c32)cc1 (stereo unspecified)	/	26µM	.	/	?	.
O=C(NCCc1ccccc1)c1ccccc1NC(=O)C1CC=CCC1C(=O)O (stereo unspecified)	.	15µM	.	.	16µM	.
Cc1ccc(C(=O)NNC(=S)NC(=O)COc2ccccc2)cc1	?	15µM	.	.	6.5µM	.
C[C@@]12C(=O)Nc3cc(F)ccc3C(=O)N1[C@H]1c3ccccc3OC[C@@H]1[C@@H]2c1ccccc1	.	?	.	?	?	.
CCCn1c(C2CCCN2c2nc(-c3cccc(Br)c3)cs2)nc2cc(Cl)c(Cl)cc21 (stereo unspecified)	.	?	.	.	18µM	.
COCCNC(=S)NN=C1CCCCC1	.	5.17µM	.	.	5.17µM	.
COc1ccc2cc1Oc1ccc(cc1)CC1c3c(cc(OC)c4c3Oc3cc5c(cc3O4)CCNC5C2)CCN1C (stereo unspecified)	?	2.9µM	?	18µM	1.6µM	16µM
Cc1cc(S(=O)(=O)Nc2ccc(C(=O)N3CCN(C(=O)c4ccco4)CC3)cc2)ccc1F	.	?	.	.	?	.
CC(C)(C)N1C(=O)[C@H]2[C@@H](c3ccc(Br)cc3)N3C(=O)N(c4ccc(Br)cc4)C(=O)[C@@]3(Cc3ccccc3)[C@H]2C1=O	.	20.6µM	.	.	?	.
COc1ccc(S(=O)(=O)NCCSCc2ccc(Cl)cc2)cc1NC(C)=O	.	?	?	.	26µM	.
CCN(CC)S(=O)(=O)c1ccc(NC(=O)CCNC(=O)c2ccccc2)cc1	.	.	.	.	?	.
CCOc1ccccc1NC(=O)Cn1nc2c3cc(F)ccc3n(Cc3cccc(C)c3)cc-2c1=O	/	.	.	/	?	.
Fc1ccc(NC(=S)Nc2ccc(Br)cc2)cc1	?	8.2µM	.	?	9.2µM	?
CC(C)CC1(C2CCCC2)NC(=O)NC1=O (stereo unspecified)	.	.	.	?	.	.
Cc1ccc(Cl)cc1N1CCN(S(=O)(=O)c2c(C)noc2C)CC1	.	?	.	.	?	.
CCC1=NN(C(=O)C(=O)NCCc2ccccc2)C(O)(C(F)(F)F)C1 (stereo unspecified)	?	.	.	18µM	.	.
O=C(COC(=O)Cc1cccs1)NCC(=O)Nc1ccc(F)cc1	.	.	.	.	.	?
CCCNC(=O)c1cc2c(c(-c3cccc(-c4ccccc4F)c3)n1)[C@@H](CCO)N(C(=O)CC1CC1)C2	?	26µM	23µM	?	?	?
O=C(CCn1cnnn1)Nc1ccc(F)cc1	.	.	.	.	.	.
CCOC(=O)c1ccc(CSc2nncn2N)o1	.	.	.	.	.	.
